The values that follow come from PubChem BioAssay AID1963315 (National Center for Advancing Translational Sciences (NCATS), 2024).

Inconclusive results are not listed. A number with no mark means an inactive call. Activity calls are given as the source filed them. Calls follow the shape of the full dose curve.

For this experiment, the target named is Tyrosine-protein kinase ABL1 (Homo sapiens) (UniProt P00519). In words: ABL1 kinase (ABL1-N-HiBiT) SDR gain of signal screen. The following applies: Purified ABL1-N-HiBiT enzyme, Nano-Glo HiBiT luminescence, 30 min compound incubation; series mostly up to 32.9 µM; activity change, gain of signal: at the top concentration. The procedure, abridged: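 Gain-of-signal luminescence after Nano-Glo HiBiT detection (10 min, room temperature) measures compound binding to 10 nM ABL1-N-HiBiT, which had been incubated 30 min with compound at room temperature, light-protected, without ATP.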
Tyrosine-protein kinase ABL1 (Homo sapiens), sequence (P00519 whole entry, looked up): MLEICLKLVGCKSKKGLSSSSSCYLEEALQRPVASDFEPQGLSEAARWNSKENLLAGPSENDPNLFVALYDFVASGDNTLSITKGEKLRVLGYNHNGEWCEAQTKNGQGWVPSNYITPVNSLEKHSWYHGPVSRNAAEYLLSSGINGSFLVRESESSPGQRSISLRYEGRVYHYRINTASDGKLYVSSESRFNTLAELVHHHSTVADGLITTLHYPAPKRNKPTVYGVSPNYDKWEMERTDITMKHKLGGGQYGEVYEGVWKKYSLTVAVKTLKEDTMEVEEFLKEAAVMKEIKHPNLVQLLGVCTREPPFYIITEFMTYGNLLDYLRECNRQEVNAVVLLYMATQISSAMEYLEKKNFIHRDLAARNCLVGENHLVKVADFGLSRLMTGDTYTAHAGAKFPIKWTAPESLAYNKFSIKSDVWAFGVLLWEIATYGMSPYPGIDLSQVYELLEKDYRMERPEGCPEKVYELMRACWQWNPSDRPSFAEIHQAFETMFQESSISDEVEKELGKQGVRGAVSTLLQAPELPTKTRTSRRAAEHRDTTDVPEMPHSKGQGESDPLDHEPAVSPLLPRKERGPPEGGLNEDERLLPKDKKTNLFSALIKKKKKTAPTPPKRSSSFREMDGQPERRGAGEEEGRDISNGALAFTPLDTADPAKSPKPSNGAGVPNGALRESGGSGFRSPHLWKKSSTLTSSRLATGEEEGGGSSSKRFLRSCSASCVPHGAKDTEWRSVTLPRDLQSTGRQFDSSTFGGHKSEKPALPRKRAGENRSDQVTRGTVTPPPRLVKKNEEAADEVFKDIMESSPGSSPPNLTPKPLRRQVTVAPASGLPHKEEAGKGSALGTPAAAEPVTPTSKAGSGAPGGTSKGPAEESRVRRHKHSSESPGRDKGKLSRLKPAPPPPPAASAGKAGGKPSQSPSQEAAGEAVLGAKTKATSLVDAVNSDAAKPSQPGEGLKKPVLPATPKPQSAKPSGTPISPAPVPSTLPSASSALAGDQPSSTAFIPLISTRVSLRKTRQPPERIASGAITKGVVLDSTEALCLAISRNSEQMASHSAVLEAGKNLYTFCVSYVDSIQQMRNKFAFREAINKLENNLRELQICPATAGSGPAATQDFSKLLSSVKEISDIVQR
In general terms: With HiBiT, luminescence reflects the tagged protein that the partner subunit can reach.
On to `Cn1cc(-c2cc3c(N4CCN(c5ncc([C@@](C)(N)c6ccc(F)cc6)cn5)CC4)ncnn3c2)cn1`, for which the Potency was 2480 nM (active).
As for `O=C1C(c2c(O)[nH]c3ccccc23)=Nc2ccccc21`, the “activity change, gain of signal” value is -1.14%.
For the compound `Cc1cc(Nc2ncc3cc(-c4c(Cl)cccc4Cl)c(=O)n(C)c3n2)ccc1F`, the Potency is 4.94 nM (active).
